# Hits are enriched below; roughly 0.77% of the tested compounds scored in any of these assays.
# L929 necroptosis: inhibitors of zVAD-triggered necroptosis, primary screen, L929 cells | L929 zVAD necroptosis rescue, ATP luminescence, 24 h; with zVAD 60 µM | viability rescue, % at 10 µM | actives 0.38% (n = 220,000);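 active means activation, scaled between plate controls, above about 75%, limit read from the data; inactive means activation under that limit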;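 further: 0% = zVAD with DMSO and 100% = DMSO alone without zVAD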
# TNF death inh: inhibitors of TNF-alpha triggered necroptosis, primary screen, cell-based, Jurkat FADD-/-, single concentration; Jurkat FADD-/- TNF necroptosis rescue, ATP luminescence, 24 h; 0 = TNF only, 100 = no-TNF cells; activation (protection from cell death), % at 10 µM; actives 0.068% (n = 220,000); AID 463075, 2010;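 active means activation, meaning protection from cell death, of at least 50% relative to plate controls; inactive means activation below 50%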;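 further: necroptosis triggered by 40 ng/mL TNF-alpha added together with compound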
# m-calpain inh: inhibitors of pig calpain II, primary screen, biochemical, fluorogenic peptide substrate, 1536-well; purified calpain II, 30 min; inhibition, % at 16 µM; actives 0.37% (n = 220,000); AID 1236, 2008;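 active means inhibition above about 50%, limit read from the data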
# HSV augment: enhancers of HSV replication in host cells, fold increase, host cell viability; actives 0.005% (n = 220,000); AID 1956, 2009; HSV replication augmentation in cells; maximum fold increase; in the data active means maximum fold increase above about 1.5; tested in PC3 cells
# An asterisk follows results filed as active; i = inactive; / = no result given.
SMILES,L929 necroptosis,TNF death inh,m-calpain inh,HSV augment
Cc1cc(C)c(S(=O)(=O)Nc2ccc3c(c2)CCC3)c(C)c1,0.9,-1.3,50.7*,i
CCC(C)c1ccc(O)c(NC(=O)c2cncc(Br)c2)c1 (stereo unspecified),1.8,78.2*,-21.8,i
CC(C)N(Cc1nc(-c2ccccc2)no1)C(=O)CCCN1C(=O)c2ccccc2C1=O,-0.7,0.0,64.4*,i
COCCNC(=O)CSc1nnc(-c2ccccc2F)n1Cc1ccccc1,-0.1,0.5,-9.9,i
CS(=O)(=O)N(CC(=O)NC1CC2CCC1C2)c1ccc(Oc2ccccc2)cc1 (stereo unspecified),1.0,2.8,2.8,i
CC(C)(C)NC(=O)CSc1nc2[nH]ncc2c(=O)[nH]1,0.2,-0.4,-6.3,i
Fc1cccc(Cn2cc(C(=S)N3CCOCC3)c3ccccc32)c1,-0.9,-1.4,22.7,i
COc1ccccc1C(=O)N1c2ccccc2Sc2ccccc21,1.3,-1.9,29.4,i
CC(=O)c1ccc(N2CCN(C(=O)CCCc3nc4ccccc4s3)CC2)cc1,/,-0.4,1.5,i
Cc1ccc(NC(=O)CSc2nsc(SCC(=O)Nc3ccc(C)cc3C)c2C#N)c(C)c1,0.2,0.3,51.1*,i
COC(CNC(=O)c1ccc2c(c1)ncn2-c1ccc(F)cc1F)OC,12.7,1.5,-15.2,i
CCOC(=O)C1(Cc2ccc(Cl)cc2)CCN(C(=O)CCc2ccncc2)CC1,-0.6,2.0,2.9,i
CC(C(=O)N1CCN=C1c1ccccc1)N1C(=O)c2ccccc2C1=O (stereo unspecified),-0.8,2.8,-28.2,i
Fc1ccc(CSc2nc3ccccc3[nH]2)c2ccccc12,-0.1,0.5,59.0*,i
Cc1ccc(NC(=O)C2COc3ccccc3O2)nc1 (stereo unspecified),1.2,89.0*,-7.2,i
O=C(O)/C=C\C(=O)NCc1cccnc1,1.7,0.4,-13.8,i
O=C1N/C(=N\N=C\c2ccccn2)SC1Cc1cccc(SC(F)F)c1 (stereo unspecified),82.5*,-15.2,-6.2,i
Cn1c(N)c(C(=O)COC(=O)C2CCCC2)c(=O)n(C)c1=O,1.9,0.2,16.7,i
CN(C)c1ccc(/C=C/c2ccc3ccccc3[n+]2C)cc1,1.9,-9.8,57.4*,i
Cc1noc(C)c1COC(=O)C(c1ccccc1)c1ccccc1,-0.6,-1.6,57.9*,i
CN(c1ccc(OCC(=O)N2CCOCC2)cc1)S(=O)(=O)c1ccc(Cl)cc1,1.2,-0.5,-11.6,i
Cc1cc(Br)ccc1SCC(=O)OCC(=O)c1c(N)n(C)c(=O)n(C)c1=O,0.5,0.6,76.9*,i
c1csc(-c2noc(CN3CCc4sccc4C3)n2)c1,0.4,-0.1,-13.2,i
C=C(C)COc1ccc(-c2[nH]ncc2Oc2cccc(OC)c2)c(O)c1,-0.1,0.7,57.3*,i
COc1ccc(/C=C/C(=O)C(C(N)=O)=C2SCCS2)cc1,0.8,2.3,12.4,i
SMILES,L929 necroptosis,TNF death inh,m-calpain inh,HSV augment
CC(O)[C@H]1CNC(=O)C(=O)N1CCc1cc(C(F)(F)F)cc(C(F)(F)F)c1 (stereo partly specified),0.4,1.9,3.1,i
Cc1noc(C)c1COC(=O)CNC(=O)c1cccc(F)c1,2.0,0.9,59.5*,i
O=C(O)/C=C/c1ccc(S(=O)(=O)N2CCN(CCN3C(=O)C4C5C=CC(C5)C4C3=O)CC2)cc1 (stereo unspecified),-0.4,1.1,-25.9,i
COC(=O)COc1cccc(-n2cnnn2)c1,-0.1,-0.8,-6.2,i
O=C(Cn1cnc2ccc(Cl)cc2c1=O)c1cccs1,1.3,67.2*,7.4,i
CCOC(=O)N1CCN(C(=O)c2ccc(NS(C)(=O)=O)cc2)CC1,-0.1,-1.1,50.3*,i
Nc1nonc1C(=O)NCCNCc1cc(Br)ccc1OCc1ccccc1F,-0.2,-2.6,75.1*,i
CCC(=O)Nc1cccc(NC(=S)NC(=O)c2ccc(Cl)cc2Cl)c1,0.7,0.2,3.2,i

# Compound activity as filed in PubChem.
